# Measured values reported in PMC11062922 (Nature Chemical Biology, 2023).
# Like-named read-outs stand apart in the source and are kept apart here.
# Legend:
# Parameters in all cases: species or system human, MV4-11 + K-562 + COLO205 + SK-N-BE2 + OVCAR-8
# CDK7 = settings: read-out: apparent Kd; compound concentrations:100 nM and 1000 nM (sheet 'Samples'); n = 1
# ERCC2 = settings: read-out: apparent Kd; compound concentrations:100 nM and 1000 nM (sheet 'Samples'); n = 1
# GSK3A = settings: read-out: apparent Kd; compound concentrations:100 nM and 1000 nM (sheet 'Samples'); n = 1
# GSK3B = settings: read-out: apparent Kd; compound concentrations:100 nM and 1000 nM (sheet 'Samples'); n = 1
# PAK6 = settings: read-out: apparent Kd; compound concentrations:100 nM and 1000 nM (sheet 'Samples'); n = 1
# PKN1 = settings: read-out: apparent Kd; compound concentrations:100 nM and 1000 nM (sheet 'Samples'); n = 1
# PRKCA = settings: read-out: apparent Kd; compound concentrations: 100 nM and 1000 nM (sheet 'Samples'), CATDS: 0.33942301458254898; n = 1
# PRKCB = settings: read-out: apparent Kd; compound concentrations:100 nM and 1000 nM (sheet 'Samples'); n = 1
# PRKCD = settings: read-out: apparent Kd; compound concentrations:100 nM and 1000 nM (sheet 'Samples'); n = 1
# PRKCQ = settings: read-out: apparent Kd; compound concentrations:100 nM and 1000 nM (sheet 'Samples'); n = 1
# RPS6KA6 = settings: read-out: apparent Kd; compound concentrations:100 nM and 1000 nM (sheet 'Samples'); n = 1
# CSNK1D = settings: read-out: apparent Kd, n = 1
# CSNK1E = settings: read-out: apparent Kd, n = 1
# MAPK14 = settings: read-out: apparent Kd, n = 1
# MAPKAPK2 = settings: read-out: apparent Kd, n = 1
# IARS = settings: read-out: apparent Kd; compound concentrations:100 nM and 1000 nM (sheet 'Samples'); n = 1
# NQO1 = settings: read-out: apparent Kd; compound concentrations:100 nM and 1000 nM (sheet 'Samples'); n = 1
# CLK1 = settings: read-out: apparent Kd; compound concentrations: 100 nM and 1000 nM (sheet 'Samples'), CATDS: 0.240445755473225; n = 1
# CLK4 = settings: read-out: apparent Kd, n = 1
# NEK3 = settings: read-out: apparent Kd; compound concentrations: 100 nM and 1000 nM (sheet 'Samples'), CATDS: 0.168041576676878; n = 1
# PIK3CG = settings: read-out: apparent Kd; compound concentrations: 100 nM and 1000 nM (sheet 'Samples'), CATDS: 0.474922434423799; n = 1
# CSNK1A1 = settings: read-out: apparent Kd; compound concentrations: 100 nM and 1000 nM (sheet 'Samples'), CATDS: 7.6615483507767895E-2; n = 1
# MAPK10 = settings: read-out: apparent Kd; compound concentrations: 100 nM and 1000 nM (sheet 'Samples'), CATDS: 9.5737343662475993E-2; n = 1
# MAPK9 = settings: read-out: apparent Kd; compound concentrations: 100 nM and 1000 nM (sheet 'Samples'), CATDS: 0.10171878103733301; n = 1
# NLK = settings: read-out: apparent Kd; compound concentrations: 100 nM and 1000 nM (sheet 'Samples'), CATDS: 8.6878607565958693E-2; n = 1
# PIP4K2C = settings: read-out: apparent Kd; compound concentrations: 100 nM and 1000 nM (sheet 'Samples'), CATDS: 7.4110853975201799E-2; n = 1
# CSNK2A1;CSNK2A3 = settings: read-out: apparent Kd; compound concentrations:100 nM and 1000 nM (sheet 'Samples'); n = 1
# FER = settings: read-out: apparent Kd; compound concentrations:100 nM and 1000 nM (sheet 'Samples'); n = 1
# FES = settings: read-out: apparent Kd; compound concentrations:100 nM and 1000 nM (sheet 'Samples'); n = 1
# GRK6 = settings: read-out: apparent Kd; compound concentrations:100 nM and 1000 nM (sheet 'Samples'); n = 1
# IGF1R = settings: read-out: apparent Kd; compound concentrations: 100 nM and 1000 nM (sheet 'Samples'), CATDS: 0.29362976208520802; n = 1
# INSR = settings: read-out: apparent Kd; compound concentrations:100 nM and 1000 nM (sheet 'Samples'); n = 1
# PIM1 = settings: read-out: apparent Kd; compound concentrations:100 nM and 1000 nM (sheet 'Samples'); n = 1
# PIM2 = settings: read-out: apparent Kd; compound concentrations:100 nM and 1000 nM (sheet 'Samples'); n = 1
# TNK1 = settings: read-out: apparent Kd; compound concentrations:100 nM and 1000 nM (sheet 'Samples'); n = 1
# [1] = compound concentrations:100 nM and 1000 nM (sheet 'Samples')
compound,measurement,setting,value
CN(C)C[C@H]1CCn2c(c(C3=C(c4cn(C)c5ccccc45)C(=O)NC3=O)c3ccccc32)C1 [RO0320432-000],potency estimated from few doses,CDK7,1010 nM
same,potency estimated from few doses,ERCC2,821 nM
same,potency estimated from few doses,GSK3A,530 nM
same,potency estimated from few doses,GSK3B,299 nM
same,potency estimated from few doses,PAK6,1540 nM
same,potency estimated from few doses,PKN1,1400 nM
same,potency estimated from few doses,PRKCA,18.6 nM
same,potency estimated from few doses,PRKCB,66.4 nM
same,potency estimated from few doses,PRKCD,27.1 nM
same,potency estimated from few doses,PRKCQ,122 nM
same,potency estimated from few doses,RPS6KA6,311 nM
Fc1ccc(-c2ncn(C3CCNCC3)c2-c2ccnc(Oc3ccc(F)c(F)c3)n2)cc1 [SB-253228],potency estimated from few doses,CSNK1D; [1],505 nM
same,potency estimated from few doses,CSNK1E; [1],1260 nM
same,potency estimated from few doses,MAPK14; [1],395 nM
same,potency estimated from few doses,MAPKAPK2; [1],125 nM
Fc1ccc(-c2ncn(C3CCNCC3)c2-c2ccnc(Oc3ccc(Oc4ccccc4)cc3)n2)cc1 [SB-245392],potency estimated from few doses,CSNK1D; [1],616 nM
same,potency estimated from few doses,CSNK1E; [1],1200 nM
same,potency estimated from few doses,IARS,2110 nM
same,potency estimated from few doses,MAPK14; [1],571 nM
same,potency estimated from few doses,NQO1,1710 nM
CC(C)C(=O)N[C@@H]1CCN(C(=O)Nc2nc3c(s2)-c2nc(-c4ccccc4Cl)ncc2CC3)C1 [BI00047804],potency estimated from few doses,CLK1,416 nM
same,potency estimated from few doses,"CLK4; compound concentrations: 100 nM and 1000 nM (sheet 'Samples'), CATDS: 0.26423272520910102",334 nM
same,potency estimated from few doses,NEK3,1310 nM
same,potency estimated from few doses,PIK3CG,115 nM
CN1CCC(n2cnc(-c3ccc(F)cc3)c2-c2ccnc(NC3CCNCC3)n2)CC1 [SB-229482],potency estimated from few doses,CSNK1A1,1760 nM
same,potency estimated from few doses,"CSNK1D; compound concentrations: 100 nM and 1000 nM (sheet 'Samples'), CATDS: 0.231386526780439",127 nM
same,potency estimated from few doses,"CSNK1E; compound concentrations: 100 nM and 1000 nM (sheet 'Samples'), CATDS: 0.20184204641009601",159 nM
same,potency estimated from few doses,MAPK10,810 nM
same,potency estimated from few doses,"MAPK14; compound concentrations: 100 nM and 1000 nM (sheet 'Samples'), CATDS: 0.239197237832417",121 nM
same,potency estimated from few doses,MAPK9,682 nM
same,potency estimated from few doses,"MAPKAPK2; compound concentrations: 100 nM and 1000 nM (sheet 'Samples'), CATDS: 0.108564299414966",573 nM
same,potency estimated from few doses,NLK,1100 nM
same,potency estimated from few doses,PIP4K2C,2040 nM
COc1cc2c(cc1Nc1nc(Nc3ccsc3C(N)=O)c3cc[nH]c3n1)N(C(=O)CN(C)C)CCC2(C)C [GSK2163632A],potency estimated from few doses,CLK4; [1],1180 nM
same,potency estimated from few doses,CSNK2A1;CSNK2A3,1950 nM
same,potency estimated from few doses,FER,82.7 nM
same,potency estimated from few doses,FES,212 nM
same,potency estimated from few doses,GRK6,2050 nM
same,potency estimated from few doses,IGF1R,22 nM
same,potency estimated from few doses,INSR,6.22 nM
same,potency estimated from few doses,PIM1,647 nM
same,potency estimated from few doses,PIM2,1920 nM
same,potency estimated from few doses,TNK1,599 nM
